The results in this text go back to ChEMBL document CHEMBL1961873, “Compounds: GSK PKIS; Assays: Nanosyn kinase panel” (2012).

By inhibition is commonly meant the relative decrease from the control value, in per cent.

The target in experiment [1] is Sphingosine kinase 1 (Homo sapiens) (UniProt Q9NYA1). The conditions noted are these: at 1 µM.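 Further: mean SPHK1 inhibition value reported from the GSK PKIS kinase panel screen.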
The target in experiment [2] is T1, Sphingosine kinase 2 (Homo sapiens) (UniProt Q9NRA0).
T1 sequence (whole entry): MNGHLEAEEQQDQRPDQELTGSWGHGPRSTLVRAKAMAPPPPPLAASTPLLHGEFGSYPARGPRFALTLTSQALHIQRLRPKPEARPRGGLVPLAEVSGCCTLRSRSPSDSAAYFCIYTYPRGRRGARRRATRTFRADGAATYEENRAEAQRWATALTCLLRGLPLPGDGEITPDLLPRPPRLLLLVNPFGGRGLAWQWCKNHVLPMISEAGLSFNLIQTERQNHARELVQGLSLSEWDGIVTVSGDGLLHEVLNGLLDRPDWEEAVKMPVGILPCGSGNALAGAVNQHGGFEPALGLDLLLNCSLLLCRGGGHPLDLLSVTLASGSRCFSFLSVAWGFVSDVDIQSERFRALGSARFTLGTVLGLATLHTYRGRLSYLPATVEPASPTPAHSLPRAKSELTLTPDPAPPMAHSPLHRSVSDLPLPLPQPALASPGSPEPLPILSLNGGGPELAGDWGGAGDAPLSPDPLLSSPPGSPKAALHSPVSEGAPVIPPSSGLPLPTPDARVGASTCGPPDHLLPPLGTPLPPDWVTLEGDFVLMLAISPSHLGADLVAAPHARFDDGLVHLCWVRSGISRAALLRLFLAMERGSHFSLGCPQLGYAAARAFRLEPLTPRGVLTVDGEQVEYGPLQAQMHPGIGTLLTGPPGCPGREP
The settings on record: at 0.1 µM.

Experiment [3] deals with T1, Sphingosine kinase 2 (Homo sapiens). The settings on record: at 1 µM.
Experiment [4] concerns the target Casein kinase II subunit alpha (Homo sapiens) (UniProt P68400). The settings on record: at 0.1 µM.
For experiment [5] the target is unchanged. The conditions noted are these: at 1 µM.
Experiment [6] deals with T2, Inhibitor of nuclear factor kappa-B kinase subunit alpha (Homo sapiens) (UniProt O15111).
T2 sequence (whole entry): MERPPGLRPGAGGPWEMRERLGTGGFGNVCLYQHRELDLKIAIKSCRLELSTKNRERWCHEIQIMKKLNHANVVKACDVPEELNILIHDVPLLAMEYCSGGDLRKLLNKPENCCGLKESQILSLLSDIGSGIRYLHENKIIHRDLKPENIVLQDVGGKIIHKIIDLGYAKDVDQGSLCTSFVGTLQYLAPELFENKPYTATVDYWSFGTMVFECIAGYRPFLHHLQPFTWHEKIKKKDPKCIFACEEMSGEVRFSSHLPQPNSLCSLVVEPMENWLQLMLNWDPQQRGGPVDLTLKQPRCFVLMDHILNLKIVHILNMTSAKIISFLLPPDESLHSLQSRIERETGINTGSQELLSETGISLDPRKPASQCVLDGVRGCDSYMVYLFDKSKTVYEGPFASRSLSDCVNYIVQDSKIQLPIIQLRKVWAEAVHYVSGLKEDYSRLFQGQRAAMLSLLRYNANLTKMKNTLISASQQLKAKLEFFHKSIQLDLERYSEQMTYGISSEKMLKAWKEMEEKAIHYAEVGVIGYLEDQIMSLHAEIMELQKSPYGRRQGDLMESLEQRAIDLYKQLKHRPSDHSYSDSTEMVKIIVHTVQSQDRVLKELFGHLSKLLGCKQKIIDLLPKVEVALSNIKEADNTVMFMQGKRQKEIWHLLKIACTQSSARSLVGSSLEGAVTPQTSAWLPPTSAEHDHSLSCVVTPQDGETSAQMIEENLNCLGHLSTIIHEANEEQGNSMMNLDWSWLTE
The conditions noted are these: at 0.1 µM.

The target of experiment [7] is T2, Inhibitor of nuclear factor kappa-B kinase subunit alpha (Homo sapiens). The settings on record: at 1 µM.
Experiment [8] addresses T3, Inhibitor of nuclear factor kappa-B kinase subunit beta (Homo sapiens) (UniProt O14920).
T3 sequence (whole entry): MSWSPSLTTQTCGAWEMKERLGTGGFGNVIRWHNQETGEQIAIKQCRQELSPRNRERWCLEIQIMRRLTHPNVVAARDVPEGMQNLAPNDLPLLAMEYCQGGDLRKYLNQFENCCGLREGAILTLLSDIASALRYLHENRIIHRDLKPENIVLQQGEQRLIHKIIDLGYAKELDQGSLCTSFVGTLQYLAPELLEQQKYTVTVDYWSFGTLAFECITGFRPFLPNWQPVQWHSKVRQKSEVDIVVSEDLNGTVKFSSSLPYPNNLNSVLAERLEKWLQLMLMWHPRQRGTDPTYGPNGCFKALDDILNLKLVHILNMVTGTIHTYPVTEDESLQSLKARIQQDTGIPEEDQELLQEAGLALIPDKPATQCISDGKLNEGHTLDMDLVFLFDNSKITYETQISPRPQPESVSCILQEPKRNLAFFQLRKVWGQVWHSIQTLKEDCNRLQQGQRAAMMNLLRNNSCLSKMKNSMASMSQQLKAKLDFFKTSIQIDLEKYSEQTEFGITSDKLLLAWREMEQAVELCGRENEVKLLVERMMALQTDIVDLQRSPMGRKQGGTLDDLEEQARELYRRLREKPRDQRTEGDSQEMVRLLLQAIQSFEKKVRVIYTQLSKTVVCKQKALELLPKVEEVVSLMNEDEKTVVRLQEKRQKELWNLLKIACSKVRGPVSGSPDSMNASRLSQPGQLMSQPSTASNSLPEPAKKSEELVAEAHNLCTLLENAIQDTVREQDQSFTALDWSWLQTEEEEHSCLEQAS
The conditions noted are these: at 0.1 µM.

In experiment [9] the target is T3, Inhibitor of nuclear factor kappa-B kinase subunit beta (Homo sapiens). The conditions noted are these: at 1 µM.
Experiment [10] deals with T4, Inhibitor of nuclear factor kappa-B kinase subunit epsilon (Homo sapiens) (UniProt Q14164).
T4 sequence (whole entry): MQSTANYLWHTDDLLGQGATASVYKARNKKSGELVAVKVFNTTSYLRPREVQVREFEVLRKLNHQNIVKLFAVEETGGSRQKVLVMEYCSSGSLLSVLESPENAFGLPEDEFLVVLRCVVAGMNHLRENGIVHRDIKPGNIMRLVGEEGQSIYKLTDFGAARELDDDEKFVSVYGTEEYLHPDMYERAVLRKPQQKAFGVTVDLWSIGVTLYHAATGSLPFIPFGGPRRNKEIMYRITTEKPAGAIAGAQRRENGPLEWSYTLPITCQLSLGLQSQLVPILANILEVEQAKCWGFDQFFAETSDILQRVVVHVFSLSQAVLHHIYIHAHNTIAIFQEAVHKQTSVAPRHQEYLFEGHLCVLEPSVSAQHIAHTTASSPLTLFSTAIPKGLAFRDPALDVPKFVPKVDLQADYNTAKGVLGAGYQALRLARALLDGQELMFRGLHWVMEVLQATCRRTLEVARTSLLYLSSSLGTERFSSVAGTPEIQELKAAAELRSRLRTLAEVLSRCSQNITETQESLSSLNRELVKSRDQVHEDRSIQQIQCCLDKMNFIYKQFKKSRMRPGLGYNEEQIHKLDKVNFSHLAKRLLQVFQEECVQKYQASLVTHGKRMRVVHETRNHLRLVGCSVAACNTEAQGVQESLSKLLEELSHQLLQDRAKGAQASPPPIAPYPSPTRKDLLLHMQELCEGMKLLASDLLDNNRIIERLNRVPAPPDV
The conditions noted are these: at 0.1 µM.

Experiment [11] concerns the target T4, Inhibitor of nuclear factor kappa-B kinase subunit epsilon (Homo sapiens). The settings on record: at 1 µM.
The target of experiment [12] is T5, Serine/threonine-protein kinase Nek1 (Homo sapiens) (UniProt Q96PY6).
T5 sequence (whole entry): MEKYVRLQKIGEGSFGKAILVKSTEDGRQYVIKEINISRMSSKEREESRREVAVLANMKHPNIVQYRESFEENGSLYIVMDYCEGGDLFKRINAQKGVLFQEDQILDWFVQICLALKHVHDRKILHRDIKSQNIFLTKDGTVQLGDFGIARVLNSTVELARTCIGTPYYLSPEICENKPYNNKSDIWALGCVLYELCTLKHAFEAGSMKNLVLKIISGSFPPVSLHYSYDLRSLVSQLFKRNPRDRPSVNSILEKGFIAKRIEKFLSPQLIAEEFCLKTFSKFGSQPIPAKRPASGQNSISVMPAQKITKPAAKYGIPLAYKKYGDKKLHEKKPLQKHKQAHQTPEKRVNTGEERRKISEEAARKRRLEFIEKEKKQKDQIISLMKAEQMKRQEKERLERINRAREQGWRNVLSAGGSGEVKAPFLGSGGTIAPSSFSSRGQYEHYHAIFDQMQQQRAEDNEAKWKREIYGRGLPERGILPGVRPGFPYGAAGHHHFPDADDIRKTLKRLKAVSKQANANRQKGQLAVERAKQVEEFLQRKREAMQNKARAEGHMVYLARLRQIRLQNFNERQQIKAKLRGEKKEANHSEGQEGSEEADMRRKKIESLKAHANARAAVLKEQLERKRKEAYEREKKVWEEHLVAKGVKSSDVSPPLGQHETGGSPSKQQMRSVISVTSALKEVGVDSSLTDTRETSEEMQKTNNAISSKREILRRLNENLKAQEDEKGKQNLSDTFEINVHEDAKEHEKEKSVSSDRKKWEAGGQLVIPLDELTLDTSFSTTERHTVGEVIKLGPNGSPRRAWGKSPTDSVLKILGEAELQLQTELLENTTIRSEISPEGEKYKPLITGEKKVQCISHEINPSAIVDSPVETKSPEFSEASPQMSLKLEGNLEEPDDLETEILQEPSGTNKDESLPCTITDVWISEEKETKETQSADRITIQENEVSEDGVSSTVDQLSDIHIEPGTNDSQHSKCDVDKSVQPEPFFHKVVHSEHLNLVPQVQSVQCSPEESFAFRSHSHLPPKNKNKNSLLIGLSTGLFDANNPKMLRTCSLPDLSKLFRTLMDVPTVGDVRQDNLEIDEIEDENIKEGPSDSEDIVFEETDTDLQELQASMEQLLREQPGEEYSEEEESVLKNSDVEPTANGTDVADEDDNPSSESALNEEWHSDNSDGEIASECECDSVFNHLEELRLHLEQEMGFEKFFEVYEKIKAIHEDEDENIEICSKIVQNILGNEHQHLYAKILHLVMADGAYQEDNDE
The settings on record: at 0.1 µM.

The target of experiment [13] is T5, Serine/threonine-protein kinase Nek1 (Homo sapiens). The settings on record: at 1 µM.
The target of experiment [14] is T6, Serine/threonine-protein kinase Nek2 (Homo sapiens) (UniProt P51955).
T6 sequence (whole entry): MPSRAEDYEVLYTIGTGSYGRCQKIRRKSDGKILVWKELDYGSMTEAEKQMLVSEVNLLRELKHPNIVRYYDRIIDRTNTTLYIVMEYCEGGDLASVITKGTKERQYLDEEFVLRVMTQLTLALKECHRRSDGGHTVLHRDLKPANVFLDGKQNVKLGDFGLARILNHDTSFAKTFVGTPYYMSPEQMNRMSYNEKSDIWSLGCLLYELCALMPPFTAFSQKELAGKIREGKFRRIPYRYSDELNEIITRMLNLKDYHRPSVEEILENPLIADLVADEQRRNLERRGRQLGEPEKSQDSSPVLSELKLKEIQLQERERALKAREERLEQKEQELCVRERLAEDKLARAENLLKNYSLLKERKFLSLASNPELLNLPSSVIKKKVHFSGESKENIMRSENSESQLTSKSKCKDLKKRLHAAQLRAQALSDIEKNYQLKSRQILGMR
The settings on record: at 0.1 µM.

In experiment [15] the target is T6, Serine/threonine-protein kinase Nek2 (Homo sapiens). The conditions noted are these: at 1 µM.
Experiment [16] addresses Serine/threonine-protein kinase Nek6 (Homo sapiens) (UniProt Q9HC98). The settings on record: at 0.1 µM.
Experiment [17] has the same target. The settings on record: at 1 µM.
In experiment [18] the target is Serine/threonine-protein kinase Nek7 (Homo sapiens) (UniProt Q8TDX7). The settings on record: at 0.1 µM.
Sequence of Serine/threonine-protein kinase Nek7 (Homo sapiens) (Q8TDX7 whole entry, looked up): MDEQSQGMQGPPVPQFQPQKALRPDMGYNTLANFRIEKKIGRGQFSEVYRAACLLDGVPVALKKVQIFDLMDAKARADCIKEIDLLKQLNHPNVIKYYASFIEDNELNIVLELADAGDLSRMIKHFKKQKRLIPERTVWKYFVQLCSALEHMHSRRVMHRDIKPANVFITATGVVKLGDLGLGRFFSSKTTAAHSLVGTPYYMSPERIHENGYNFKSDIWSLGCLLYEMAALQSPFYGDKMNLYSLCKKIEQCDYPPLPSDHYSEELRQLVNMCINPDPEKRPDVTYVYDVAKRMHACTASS
Experiment [19] has the same target. The conditions noted are these: at 1 µM.
Experiment [20] deals with T7, Serine/threonine-protein kinase Nek9 (Homo sapiens) (UniProt Q8TD19).
T7 sequence (whole entry): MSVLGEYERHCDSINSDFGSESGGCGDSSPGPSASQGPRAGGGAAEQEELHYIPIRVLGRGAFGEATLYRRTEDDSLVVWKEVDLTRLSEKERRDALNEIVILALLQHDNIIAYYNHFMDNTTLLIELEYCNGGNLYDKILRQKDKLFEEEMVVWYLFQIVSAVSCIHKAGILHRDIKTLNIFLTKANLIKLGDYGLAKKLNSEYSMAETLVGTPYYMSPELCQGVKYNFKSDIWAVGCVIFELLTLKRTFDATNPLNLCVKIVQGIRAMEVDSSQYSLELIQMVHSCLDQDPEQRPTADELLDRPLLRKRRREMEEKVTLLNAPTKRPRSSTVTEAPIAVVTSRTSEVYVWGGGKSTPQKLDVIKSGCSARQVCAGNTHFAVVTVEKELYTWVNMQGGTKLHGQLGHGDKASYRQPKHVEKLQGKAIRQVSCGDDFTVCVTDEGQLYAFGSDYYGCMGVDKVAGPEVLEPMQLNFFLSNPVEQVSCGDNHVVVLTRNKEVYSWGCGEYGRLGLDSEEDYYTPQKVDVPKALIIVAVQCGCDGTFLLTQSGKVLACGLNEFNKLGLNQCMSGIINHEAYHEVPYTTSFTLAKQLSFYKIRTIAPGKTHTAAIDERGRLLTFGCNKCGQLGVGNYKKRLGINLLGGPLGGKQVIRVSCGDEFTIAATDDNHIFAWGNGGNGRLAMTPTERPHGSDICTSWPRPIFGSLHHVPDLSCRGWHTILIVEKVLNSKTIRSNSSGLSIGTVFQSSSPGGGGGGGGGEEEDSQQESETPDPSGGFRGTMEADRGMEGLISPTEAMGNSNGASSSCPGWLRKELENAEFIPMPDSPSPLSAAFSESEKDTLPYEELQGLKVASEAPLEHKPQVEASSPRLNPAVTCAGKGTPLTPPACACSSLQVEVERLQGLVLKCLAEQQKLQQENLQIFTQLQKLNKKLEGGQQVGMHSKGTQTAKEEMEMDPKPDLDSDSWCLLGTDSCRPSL
The settings on record: at 0.1 µM.

Sequence of Serine/threonine-protein kinase Nek6 (Homo sapiens) (Q9HC98 whole entry): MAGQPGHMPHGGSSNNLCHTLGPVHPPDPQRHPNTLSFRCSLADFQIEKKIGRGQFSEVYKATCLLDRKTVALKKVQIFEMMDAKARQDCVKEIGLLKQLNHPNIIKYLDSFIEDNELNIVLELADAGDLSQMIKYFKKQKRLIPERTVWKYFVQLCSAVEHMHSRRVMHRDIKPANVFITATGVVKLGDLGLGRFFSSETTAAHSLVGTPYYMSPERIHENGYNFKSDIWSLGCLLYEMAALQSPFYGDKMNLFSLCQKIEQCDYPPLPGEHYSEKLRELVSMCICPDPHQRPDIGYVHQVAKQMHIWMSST
Sequence of Casein kinase II subunit alpha (Homo sapiens) (P68400 whole entry, looked up): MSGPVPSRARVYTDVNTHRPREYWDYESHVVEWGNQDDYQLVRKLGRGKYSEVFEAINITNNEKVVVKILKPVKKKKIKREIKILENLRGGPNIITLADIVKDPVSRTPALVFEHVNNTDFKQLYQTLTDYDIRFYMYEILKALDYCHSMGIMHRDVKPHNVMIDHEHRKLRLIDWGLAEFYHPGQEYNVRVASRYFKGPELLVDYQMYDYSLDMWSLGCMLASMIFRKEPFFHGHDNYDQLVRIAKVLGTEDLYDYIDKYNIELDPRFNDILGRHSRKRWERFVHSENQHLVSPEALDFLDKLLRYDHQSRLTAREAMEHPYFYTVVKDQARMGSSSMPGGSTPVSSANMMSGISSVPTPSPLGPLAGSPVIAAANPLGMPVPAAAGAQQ
Sequence of Sphingosine kinase 1 (Homo sapiens) (Q9NYA1 whole entry): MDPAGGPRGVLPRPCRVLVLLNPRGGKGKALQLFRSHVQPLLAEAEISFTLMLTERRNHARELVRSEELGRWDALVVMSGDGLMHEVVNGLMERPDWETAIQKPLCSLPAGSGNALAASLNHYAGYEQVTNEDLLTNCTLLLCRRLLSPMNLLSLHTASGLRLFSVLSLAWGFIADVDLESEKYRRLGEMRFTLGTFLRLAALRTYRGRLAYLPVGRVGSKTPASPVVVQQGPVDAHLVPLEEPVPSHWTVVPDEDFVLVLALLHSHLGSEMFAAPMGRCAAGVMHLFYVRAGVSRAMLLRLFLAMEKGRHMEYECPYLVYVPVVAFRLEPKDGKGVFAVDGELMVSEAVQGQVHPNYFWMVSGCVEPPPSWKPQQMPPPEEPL

`COc1cc2c(cc1Nc1nc(Nc3cccc(F)c3C(N)=O)c3cc[nH]c3n1)N(C(=O)CN1CCN(C(C)C)CC1)CC2`: the inhibition is 1.21% in experiment [1]; -0.45% in [2]; -0.67% in [3]; 6.72% in experiment [4]; 10.1% in [5]; 2.84% in experiment [6]. Moreover, the inhibition in [7] turned out to be 4.05%; in experiment [8] it was 5.51%; in experiment [9], 1.47%; in experiment [10], 3.12%; in experiment [11], 2.31%; in experiment [12], 2.53%. The inhibition in [13] stood at 6.64%; in experiment [14], 2.3%; in experiment [15], 2.17%; in experiment [16] it was 1.18%; in experiment [17], 1.05%; in experiment [18] it was 3.3%. Besides, the inhibition in experiment [19] came to 6.3%; in [20] it was 0.4%.
